# Where “and” joins values, the source holds several entries; their conditions need not be identical. Equal values may be shown once. Calls of active or inactive are those of the source. Unless noted, no rule for the calls is given here.
# Key:
# [1] = liver-stage malaria parasite growth inhibition, primary screen, cell-based, HepG2, luciferase luminescence, HepG2 viability (AID 624349; in the data active = parasite load remaining mostly below about 12%, no sharp cut-off; inactive = mostly above about 10%;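 also: 100% = mean of DMSO negative control wells on the same plate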); conditions: P. berghei liver stage in HepG2, luciferase luminescence, concentration not given here; parasite load remaining: stronger effect = lower value; viability: measured here: HepG2 viability without parasites
# [2] = Cy5 fluorescence interference with SSB-bound oligo, artefact control for HCV NS3 helicase inhibitor project, biochemical, NIH Clinical Collection, E. coli SSB (AID 743268)
# [3] = system: Hepatitis C virus NS3 helicase; assay: HCV NS3 helicase inhibitors, primary screen, biochemical, fluorescence polarization, NIH Clinical Collection (AID 743270); conditions: NS3 helicase binding to Cy5-dT15 DNA, stronger effect = higher value, concentration not given here
# [4] = molecular target: Single-stranded DNA-binding protein (Escherichia coli (strain K12)) (UniProt P0AGE0); assay: E. coli SSB displacement from DNA, counter-screen for HCV NS3 helicase inhibitor project, biochemical, fluorescence polarization, NIH Clinical Collection (AID 743271; in the data active = inhibition above about 28%); conditions: stronger effect = higher value, concentration not given here
# [5] = fluorescence interference in NS3h assay format, artefact control for HCV NS3 helicase inhibitor project, biochemical, NIH Clinical Collection (AID 743272); conditions: fluorescence interference counterscreen, stronger effect = lower value;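 also: HCV NS3 helicase with a Cy5 labelled single stranded DNA probe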
# [6] = stimulators of nuclear beta-catenin in C2C12, primary screen, imaging, WNT3A-conditioned medium, mouse C2C12, NPC library (AID 1117326; in the data active = nuclear beta-catenin stimulation mostly above about 4.2%, no sharp cut-off; inactive = mostly below about 10%); conditions: stronger effect = higher value
# [7] = stimulators of insulin release from INS-1E, primary screen, cell-based, 5 mM glucose, NPC library (AID 1117329;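 active = compound raises insulin release from rat beta cells at 5 mM glucose, no numeric limit stated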); conditions: rat INS-1E insulin secretion, at 10 µM, stronger effect = higher value
# [8] = growth inhibition of GSK3B-pretreated HCT116 cells – cell-based, CellTiter-Glo, 0.2 to 20 µM (AID 1117336;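 active = compounds lowering colon cancer cell viability after pretreatment blocking the GSK3B kinase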); conditions: HCT116 viability after GSK3B inhibitor, at 20 µM, stronger effect = higher value
# [9] = inhibition of endothelial tube formation, primary screen, imaging, VEGF stimulated, CD31 staining, tube area, NPC library (AID 1117340;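 active = compound that reduces growth-factor-driven endothelial tube area in a mixed cell culture, no cutoff stated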); conditions: VEGF-stimulated ADSC/ECFC co-culture, at 10 µM, stronger effect = higher value
# [10] = glucagon-like peptide 1 release enhancers, primary assay, NCI-H716 cell line, NPC library (AID 1117341;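 active = compound raises GLP1 secretion from the human gut endocrine cells, with no numeric limit stated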); conditions: NCI-H716 cells, at 10 µM, stronger effect = higher value
# [11] = HCT116 colon cancer cell growth inhibition, primary screen, CellTiter-Glo luminescence, NPC library (AID 1117342;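 active = compounds that lower survival of HCT116 colon cancer cells in the luminescence readout, no numeric limit stated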); conditions: at 20 µM (top of the series)
# [12] = CellTiter-Glo luminescent readout of SW480 viability loss, NPC library primary (AID 1117343;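 active = compounds that lower viability of the colon cancer cells in the luminescence readout, with no numeric limit stated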); conditions: CellTiter-Glo luminescence; at 20 µM (top of the series)
# [13] = decreased DLD-1 cellular survival, CellTiter-Glo luminescent readout, NPC compound collection, primary HTS (AID 1117346;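 active = compounds that lower survival of DLD-1 colon cancer cells in the luminescence readout, no cutoff given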); conditions: DLD-1 viability, CellTiter-Glo luminescence; at 20 µM (top of the series)
# [14] = molecular target: 6-phosphogluconate dehydrogenase, decarboxylating (Homo sapiens) (UniProt P52209); assay: 6PGD enzyme inhibitors, primary screen, biochemical, human, recombinant enzyme, NADPH absorbance (AID 1159550;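 active = at least 20% inhibition of 6-phosphogluconate dehydrogenase activity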); conditions: recombinant 6PGD, NADPH absorbance 341 nm; at 10 µM; stronger effect = higher value
# [15] = survival rescue of mitochondrial mutant cells in low glucose, primary screen, MELAS cybrids, Rieske KO mouse fibroblasts, CellTiter-Glo (AID 1508586;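 active = mean z-score across replicates of 1.96 or higher in either the MELAS or the Rieske mutant cell line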;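 also: z relative to plate mean and SD of compound and empty wells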)
# [16] = molecular target: Mitogen-activated protein kinase 7 (Homo sapiens) (UniProt Q13164); assay: ERK5 transactivation activators in reporter cells, primary screen, cell-based, HTS (AID 1508626;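 active = luciferase signal above three times the same-plate solvent-only control wells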;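 also: luciferase driven by Gal4-ERK5 fusion binding five Gal4 sites before minimal TATA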); conditions: HeLa Gal4-ERK5 transactivation, 18 h, at 5 µM, stronger effect = higher value
# F380Y = assay: modulators of BK channel variants, profiling panel, selectivity assay, cell-based, U2OS BacMam, thallium flux, beta subunits (AID 1259406;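 active = thallium flux through the channel raised or lowered by more than 3 SD from vehicle-only wells, actives on both sides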;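 also: initial slope of Thallos dye fluorescence rise after thallium is added; log ratio against the mean of 0.3% DMSO vehicle wells on the same plate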); conditions: at 30 µM
# [17] = sensitizers of A549 cells to miR-34 induction, primary screen, imaging, A549 dox-inducible miR-34, nuclei and caspase counts (AID 1347080;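 active = compounds whose cell count with miR-34 switched on is under 0.7 times the count with it off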); conditions: A549 miR-34 inducible, Hoechst nuclei count, 48 h
# [18] = molecular target: NAD(+) hydrolase SARM1 (Homo sapiens) (UniProt Q6SZW1); assay: SARM1 TIR NADase inhibitors, cell lysate, NAD-Glo luminescence (AID 1508614;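 active = compound whose remaining NAD level is above about 45 nM, limit read from the data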;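 also: higher remaining NAD means stronger inhibition of SARM1 NADase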); conditions: SAM-TIR HEK293T lysate NADase, at 1 µM, stronger effect = higher value
# [19] = MELAS cybrid survival, CellTiter-Glo 48 h, stronger effect = higher value
# [20] = Rieske KO mouse fibroblast survival, CellTiter-Glo 72 h
# Chain of Mitogen-activated protein kinase 7 (Homo sapiens) (Q13164 whole entry, looked up, the tested form may be a part): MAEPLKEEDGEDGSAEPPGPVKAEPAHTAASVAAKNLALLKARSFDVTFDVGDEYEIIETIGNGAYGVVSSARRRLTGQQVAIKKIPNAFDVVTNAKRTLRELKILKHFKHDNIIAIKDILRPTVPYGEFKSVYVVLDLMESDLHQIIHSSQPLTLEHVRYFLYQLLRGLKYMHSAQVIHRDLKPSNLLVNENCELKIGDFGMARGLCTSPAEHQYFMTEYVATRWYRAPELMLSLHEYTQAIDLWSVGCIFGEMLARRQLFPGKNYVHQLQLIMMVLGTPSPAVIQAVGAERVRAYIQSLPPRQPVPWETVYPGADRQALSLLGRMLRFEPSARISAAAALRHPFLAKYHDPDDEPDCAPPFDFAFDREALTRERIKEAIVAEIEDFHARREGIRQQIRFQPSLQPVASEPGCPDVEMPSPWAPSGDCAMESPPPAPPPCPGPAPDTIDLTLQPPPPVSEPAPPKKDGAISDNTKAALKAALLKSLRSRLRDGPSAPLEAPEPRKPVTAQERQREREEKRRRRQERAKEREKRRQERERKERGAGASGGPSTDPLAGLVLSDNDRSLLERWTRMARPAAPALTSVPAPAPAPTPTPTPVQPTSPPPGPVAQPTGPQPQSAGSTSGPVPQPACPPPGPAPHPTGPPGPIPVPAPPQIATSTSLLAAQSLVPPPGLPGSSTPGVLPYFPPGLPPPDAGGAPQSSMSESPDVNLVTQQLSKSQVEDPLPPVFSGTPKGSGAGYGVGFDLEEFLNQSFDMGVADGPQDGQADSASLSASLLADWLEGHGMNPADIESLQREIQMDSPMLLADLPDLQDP
# Chain of 6-phosphogluconate dehydrogenase, decarboxylating (Homo sapiens) (P52209 whole entry, looked up): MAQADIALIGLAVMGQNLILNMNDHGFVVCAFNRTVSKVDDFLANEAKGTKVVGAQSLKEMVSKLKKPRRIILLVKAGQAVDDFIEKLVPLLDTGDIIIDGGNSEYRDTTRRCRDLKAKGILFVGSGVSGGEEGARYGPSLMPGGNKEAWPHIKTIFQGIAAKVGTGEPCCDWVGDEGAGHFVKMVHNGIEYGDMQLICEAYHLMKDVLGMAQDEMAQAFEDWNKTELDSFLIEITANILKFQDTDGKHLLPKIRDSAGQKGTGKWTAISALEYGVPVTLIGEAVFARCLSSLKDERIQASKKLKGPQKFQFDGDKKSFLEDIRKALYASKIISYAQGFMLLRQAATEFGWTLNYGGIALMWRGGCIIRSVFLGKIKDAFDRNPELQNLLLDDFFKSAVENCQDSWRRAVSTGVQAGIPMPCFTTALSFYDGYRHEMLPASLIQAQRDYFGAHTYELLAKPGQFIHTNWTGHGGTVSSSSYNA
# Chain of NAD(+) hydrolase SARM1 (Homo sapiens) (Q6SZW1 whole entry, looked up): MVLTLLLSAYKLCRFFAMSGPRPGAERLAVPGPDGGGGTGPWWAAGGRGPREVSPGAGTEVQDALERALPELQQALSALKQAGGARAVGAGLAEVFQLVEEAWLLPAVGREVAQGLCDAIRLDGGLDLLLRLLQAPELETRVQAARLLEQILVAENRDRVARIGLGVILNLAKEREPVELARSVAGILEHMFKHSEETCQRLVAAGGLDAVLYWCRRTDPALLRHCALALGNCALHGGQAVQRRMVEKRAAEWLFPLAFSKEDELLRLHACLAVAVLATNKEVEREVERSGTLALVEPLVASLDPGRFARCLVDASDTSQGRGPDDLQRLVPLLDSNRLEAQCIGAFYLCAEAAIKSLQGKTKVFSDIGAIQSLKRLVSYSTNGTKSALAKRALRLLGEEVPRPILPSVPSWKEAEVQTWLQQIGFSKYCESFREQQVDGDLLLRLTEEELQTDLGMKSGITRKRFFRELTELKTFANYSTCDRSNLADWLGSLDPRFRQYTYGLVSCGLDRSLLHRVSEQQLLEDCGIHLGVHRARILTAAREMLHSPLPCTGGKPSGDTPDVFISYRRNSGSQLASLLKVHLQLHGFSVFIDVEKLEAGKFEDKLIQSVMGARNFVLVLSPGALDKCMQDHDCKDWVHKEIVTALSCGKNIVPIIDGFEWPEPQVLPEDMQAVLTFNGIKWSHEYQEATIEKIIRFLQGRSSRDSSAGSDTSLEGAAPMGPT
smiles,measurement,setting,value
Cc1ccc(O)c([C@H](CCN(C(C)C)C(C)C)c2ccccc2)c1,parasite load remaining,[1],63.7% (inactive)
same,viability,[1],67.2%
same,fluorescence ratio,[2],1 (inactive)
same,inhibition,[3],-4.36% (inactive)
same,inhibition,[4],1.44% (inactive)
same,fluorescence ratio,[5],0.97 (inactive)
same,nuclear beta-catenin stimulation,[6]; at 10 µM,0.8% (inactive)
same,nuclear beta-catenin stimulation,"[6]; stimulation, at 2 µM",3.5%
same,insulin secretion stimulation,[7],30.8% (active)
same,viability decrease,[8],35.6% (inactive)
same,tube area decrease,[9],-14% (inactive)
same,GLP1 secretion stimulation,[10],8.3% (inactive)
same,inhibition of viability,[11],44.4% (inactive)
same,viability decrease (inhibition),[12],69.7% (active)
same,viability decrease (inhibition),[13],-2.4% (inactive)
same,inhibition,[14],-2.71% (inactive)
same,z-score,[15]; [19],-0.175 (inactive)
same,z-score,[15]; [20],0.484
same,luciferase signal,[16],64 AU (inactive)
same,log fold change Tl+ flux,F380Y,0.149 (active)
CC(COc1ccccc1)NC(C)C(O)c1ccc(O)cc1 (stereo not given),parasite load remaining,[1],51.4% (inactive) and 31.5% (inactive) and 101% (inactive)
same,viability,[1],103% and 49.4% and 92.3%
same,fluorescence ratio,[2],1 (inactive)
same,inhibition,[3],-4.09% (inactive)
same,inhibition,[4],1.81% (inactive)
same,fluorescence ratio,[5],0.91 (inactive)
same,nuclear beta-catenin stimulation,[6]; at 10 µM,2.4% (inactive)
same,nuclear beta-catenin stimulation,"[6]; stimulation, at 2 µM",-1%
same,insulin secretion stimulation,[7],3% (inactive)
same,viability decrease,[8],-3.4% (inactive)
same,tube area decrease,[9],15.3% (inactive)
same,GLP1 secretion stimulation,[10],2.4% (inactive)
same,inhibition of viability,[11],18.7% (inactive)
same,viability decrease (inhibition),[12],42.3% (inactive)
same,viability decrease (inhibition),[13],-4.6% (inactive)
same,inhibition,[14],0.0758% (inactive)
same,fold change,"[17]; stronger effect = lower value, cell number ratio, induced over uninduced",0.93 (inactive) and 0.88 (inactive)
same,fold change,[17]; measured here: relative caspase fold change +Dox/-Dox,1.41 and 1.05
same,cell count,"[17]; measured here: total cells with miR-34 induction, stronger effect = lower value",10000 and 8140
same,cell count,[17]; measured here: total cells without miR-34 induction,10800 and 9240
same,z-score,[15]; [19],0.843 (inactive)
same,z-score,[15]; [20],0.798
same,remaining NAD,[18],10 nM (inactive)
same,luciferase signal,[16],72 AU (inactive)
same,log fold change Tl+ flux,F380Y,-0.000146 (inactive)
